# Six1-Eya2 blk: blocks human Six1 binding to Eya2 | 360,000 compounds, 0.56% hits | AlphaScreen GST-Six1/His-Eya2 binding, biochemical; stronger effect = lower value | AID 651725 | Q15475+O00167 | activity change, % (no concentration beside the values); in the data active = activity change below about -65%; inconclusive = mostly about -30% to -63%
#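 AlphaScreen with GST-Six1 and His-Eya2 (5X mix: 250 nM and 500 nM), glutathione donor and nickel acceptor beads; buffer 50 mM Tris pH 8.0, 300 mM NaCl, 1 mM TCEP; 1 h at 37 C in the dark.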
# JMJD2E inh: inhibitors of human JMJD2E histone demethylase; B2RXH2; JMJD2E catalytic domain, FDH-coupled NADH fluorescence (FDH is formaldehyde dehydrogenase); Potency, µM (series often up to 57.1 µM), for the others: at the highest dose activity change, negative = inhibition, actives largely listed as inhibitors; 230,000 compounds, 1.6% hits; active = well fitted inhibition curve with a large enough effect, not every such curve was filed as active; inconclusive = small, poorly fitted or top-dose-only effect, or another doubt; inactive = no such curve, though single readings can be large or run the other way;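 also: potency is read from the fitted curve at half-maximal effect; 0% = wells with enzyme and -100% = buffer wells without enzyme; nearly all actives have a fitted effect of over 50% in size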
# Target sequence (B2RXH2 1-337 limits assumed): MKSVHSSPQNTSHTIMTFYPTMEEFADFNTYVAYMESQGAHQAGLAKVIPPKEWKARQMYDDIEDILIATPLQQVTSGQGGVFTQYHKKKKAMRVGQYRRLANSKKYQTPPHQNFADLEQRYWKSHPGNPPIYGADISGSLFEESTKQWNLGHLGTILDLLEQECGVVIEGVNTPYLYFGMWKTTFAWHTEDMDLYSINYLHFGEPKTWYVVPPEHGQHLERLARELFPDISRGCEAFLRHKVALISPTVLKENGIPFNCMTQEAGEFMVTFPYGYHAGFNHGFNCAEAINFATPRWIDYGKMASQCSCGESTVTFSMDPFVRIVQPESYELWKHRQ
# GALK inh: galactokinase (human) inhibition | P51570 | Purified GALK, Kinase-Glo residual ATP luminescence | Potency, µM (top dose mostly 57.5 µM), inactives show at the highest dose activity change, negative = inhibition, hits mostly inhibitors | 270,000 compounds, 0.007% hits | AID 1868; also: potency is read from the fitted curve at half-maximal effect
#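 Kinase-Glo Plus luminescence measured ATP left after a 1 h room-temperature reaction. The reaction used 5 nM GALK, 100 uM galactose and 35 uM ATP at pH 8.0 (20 mM HEPES, 5 mM MgCl2, 60 mM NaCl, 1 mM DTT, 0.01% BSA).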
# Eya2 inh: blocks the phosphatase activity of human Eya2. recombinant Eya2, OMFP fluorescence dephosphorylation (OMFP is methylfluorescein phosphate). Potency, µM (series often up to 76.9 µM), without a hit: top-dose activity, negative = inhibition, most hits filed as inhibitors. 330,000 compounds, 0.006% hits. AID 488837; also: potency is read from the fitted curve at half-maximal effect
#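 Eya2 (0.2 uM) preincubated 10 min at ambient with compound, then OMFP substrate added at 50 uM; 10 min reaction in 50 mM HEPES pH 7.5, 50 mM NaCl, 5 uM MgCl2, 0.05% BSA, 1 mM DTT. Fluorescence read at Ex 485/Em 525 nm.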
# CtBP-E1A inh: inhibitors of CtBP/E1A interaction | 340,000 compounds, 0.49% hits | AlphaScreen GST-E1A/His-CtBP binding, 1536-well; stronger effect = lower value | activity change, % (concentration not given with the values) | AID 651724; in the data active = activity change below about -65%; inconclusive = mostly about -30% to -63%
#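 In 5 uL wells, 23 nL compound meets equimolar GST-E1A and His-CtBP (5X stock 125 nM each) for 2 h, 37 °C. Beads (5X, 50 ug/mL) then 1 h, 37 °C, dark.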
# Anesthetic bind: binds horse apoferritin like a general anesthetic; 350,000 compounds, 0.074% hits; apoferritin/1-aminoanthracene competitive binding, fluorescence; P02791; Potency, µM (titrated, usually from 77.5 µM), without a hit: at the highest dose activity change, negative = displacement, usual class: inhibitors; also: potency is read from the fitted curve at half-maximal effect; nearly all actives have a fitted effect of over 20% in size
# Target sequence (P02791 2-175 limits assumed): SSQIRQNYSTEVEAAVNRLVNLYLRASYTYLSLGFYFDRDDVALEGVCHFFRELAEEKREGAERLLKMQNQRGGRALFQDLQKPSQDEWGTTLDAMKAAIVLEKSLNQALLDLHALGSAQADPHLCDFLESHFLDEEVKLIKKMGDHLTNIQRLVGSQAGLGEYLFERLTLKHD
#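 10 uM apoferritin + 50% sat. 1-AMA, PBS; cpd 10 min RT; Ex380/Em535 endpoint; normalized to free probe vs complex; 4-param Hill fit; propofol titration as pos. ctrl.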
# Starred values were filed as active, the others as inactive; ? = inconclusive; . = no result shown; [ ] = dose if it differs, or a comment. This is one part of a sample in which hits are shown more often than they occur. Unless noted, calls follow the shape of the dose curve; as a rule, active = well fitted curve in the direction sought with a large enough effect; inconclusive = small, poorly fitted or top-dose-only effect, or another doubt; inactive = no such curve, though single readings can be large; an effect the other way counts as inactive or inconclusive. Unless noted, % is scaled to controls: 0 for no effect and ±100 for the full control effect.
SMILES,Six1-Eya2 blk,JMJD2E inh,GALK inh,Eya2 inh,CtBP-E1A inh,Anesthetic bind
CCN(CC)c1ccc(/C=N/Nc2nc(C)cc(=O)[nH]2)c(O)c1,-92*,?,3%,2%,-98*,81%
CC1=NN(c2ccc(C(=O)O)cc2)C(=O)/C1=C\c1ccc(OC(=O)c2cccs2)cc1,?,3.2µM*,-4%,?,.,-15%
COc1ccc(N(CC(=O)Nc2cc(C)ccc2C)S(=O)(=O)c2ccc(OC)c(OC)c2)cc1,.,.,.,.,.,30%
Cc1ccccc1NC(=O)CSc1nn2c(=O)c(C)nnc2s1,-84*,14%,0%,-6%,-92*,-7%
FC(F)(F)c1nc(=S)c2ccccc2[nH]1,-20,10µM*,0%,23%,3,0%
COc1cccc(/C=N/Nc2nc3ccccc3n3cnnc23)c1O,-87*,28µM*,0%,-14%,-93*,-1%
CCc1cnc(Nc2nc(C(N)Cc3ccc(F)cc3)cs2)nc1 (stereo not given),?,.,.,.,-71*,.
O=C(O)c1ccccc1-c1c2ccc(=O)cc-2oc2cc(O)ccc12,.,.,.,.,.,726%
COc1cc(CNc2ccc(N3CCCC3)cc2)ccc1OCc1ccccc1F,?,-3%,0%,4%,?,-21%
COC(=O)c1c(C(=O)OC)c2cccc3cc(-c4ccccc4)c4ccc1c4n32,?,2.5µM*,0%,-6%,?,-20%
CCN1C(=O)/C(=C/C=C2/CCCN2C)OC1=S,-3,11µM*,5%,9%,0,-3%
CCn1c2ccc(C)cc2c2nc3cc(C(=O)O)ccc3nc21,-69*,?,-3%,-30%,-66*,-6%
COC(=O)c1ccc(CC(=O)c2ccc(O)cc2O)o1,-3,?,-2%,13%,11,-21%
COC(=O)C/C=C\[C@@H](C)[C@@H](/C=N\OC[C@@H](O)[C@H]1O[C@H]2OC(C)(C)O[C@H]2[C@@H]1O)NS(=O)(=O)c1ccc(C)cc1,.,.,.,.,.,-2%[15.3 µM]
CC(=NNC(=S)Nc1ccc(C)cc1)c1ccccn1,-85*,.,.,.,-8,.
CN1CC(c2ccccn2)C2(SC(=S)N(Cc3ccccc3)C2=O)C12C(=O)Nc1ccccc12 (stereo not given),-76*,-10%,-4%,4%,-76*,-17%
Cc1sc2nc3ccc(NCc4ccco4)nn3c(=O)c2c1C,-66*,?,0%,11%,?,752%
CCN1CCN(C(=O)c2ccc3c(c2)N(Cc2c(F)cccc2Cl)C(=O)c2ccccc2S3)CC1,.,.,.,.,.,1%
CO[C@@]1(NC(=O)Cc2cccs2)C(=O)N2C(C(=O)O)=C(COC(N)=O)CSC21 (stereo not given in full),.,-18%,.,.,.,1%
S=c1[nH]nc(-c2ccncc2)n1/N=C/C=C/c1ccco1,-11,-11%,-2%,0%,-1,-14%
CN1CCN(C(=O)C(=O)Nc2c3c(nn2-c2ccc(Cl)cc2)CSC3)CC1,.,.,.,.,.,-3%
O=c1c(O[C@@H]2O[C@H](CO)[C@@H](O)[C@H](O)[C@H]2O)c(-c2ccc(O)c(O)c2)oc2cc(O)cc(O)c12,.,13µM*,-10%,-11%,.,-12%
COc1ccccc1C(NC(C)=O)c1cc(Cl)c2cccnc2c1O (stereo not given),?,.,-4%,5%,?,-3%
CCN1/C(=C/C=C/c2oc3ccc(-c4ccccc4)cc3[n+]2CC)Oc2ccc(-c3ccccc3)cc21,12,7.9µM*,1%,?,19,?
COCCNC(=S)N/N=C/c1ccccc1C(=O)O,4,1%,2%,11%,1,-12%
CCOc1ccc(CC2NCCc3cc(OCC)c(OCC)cc32)cc1OCC (stereo not given),-23,35µM*,6%,0%,.,-7%
CCOc1ccc(CN2C(=O)c3ccccc3Sc3ccc(C(=O)NCc4ccc(C)cc4)cc32)cc1,.,.,.,.,.,1%
O=C(Cc1ccccc1)Nc1nnc2n1CCS2,.,.,.,.,.,3%
COc1ccc(N=c2ssnc2Cl)cc1,5,20µM*,-3%,-10%,-3,-12%
CC(=NNC(=S)Nc1cccc(C)c1)c1ccccn1,-81*,.,.,.,3,.
